In PubChem BioAssay (NCATS):
“And” between values parts separate entries of the source, which are not always exact repeats. Equal values may be shown once. Inconclusive results are not listed. The source made the active and inactive calls. Calls come from the whole dose curve; as a rule, active = well fitted curve in the direction sought with a large enough effect; inconclusive = small, poorly fitted or top-dose-only effect, or another doubt; inactive = no such curve, though single readings can be large; an effect the other way counts as inactive or inconclusive.

Experiments:
CRL-7250 = normal cell line; assay: Cytotoxic Profiling of Annotated Libraries Using Quantitative High-Throughput Screening (AID 1296008); settings: Five cell lines viability, CellTiter-Glo ATP luminescence, 48-72 h; max response: active compounds read low; note: nearly all actives have a fitted effect of over 60% in size; for max response: % is set by controls: 0 for no effect and ±100 for the full control effect
Summary of the method: (§1)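 Compounds were pin-transferred onto cells and incubated 48 or 72 hr at 37 degree Celsius, 95% humidity. CellTiter-Glo was added, plates sat 10 min at room temperature, then ATP-coupled luminescence was imaged as the viability read-out.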

HaCat [1] = assay: as above; settings: Five cell lines viability, CellTiter-Glo ATP luminescence, 48-72 h; max response: active compounds read low
Summary of the method: as §1

KB-3-1 = assay: as above; settings: Five cell lines viability, CellTiter-Glo ATP luminescence, 48-72 h; max response: active compounds read low
Summary of the method: as §1

NIH3T3 [2] = assay: as above; settings: Five cell lines viability, CellTiter-Glo ATP luminescence, 48-72 h; max response: active compounds read low
Summary of the method: as §1

MCC-13 = assay: qHTS assay to identify novel small-molecules to repurpose for Merkel cell carcinoma treatment (AID 1296009); settings: MCC and control cell lines, CellTiter-Glo viability, 72 h; series mostly up to 46 µM; note: nearly all actives have a fitted effect of over 60% in size
Summary of the method: (§2)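 Luminescence from CellTiter-Glo, read 10 min after addition at room temperature, reported viability following a 72 hr, 37 degree celsius treatment with NPC or MIPE compounds in titration; values normalized to plate controls.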

MCC-26 = assay: as above; settings: MCC and control cell lines, CellTiter-Glo viability, 72 h; series mostly up to 46 µM
Summary of the method: as §2

MKL-1 = assay: as above; settings: MCC and control cell lines, CellTiter-Glo viability, 72 h; series mostly up to 46 µM
Summary of the method: as §2

MKL-2 = assay: as above; settings: MCC and control cell lines, CellTiter-Glo viability, 72 h; series mostly up to 46 µM
Summary of the method: as §2

UISO = assay: as above; settings: MCC and control cell lines, CellTiter-Glo viability, 72 h; series mostly up to 46 µM
Summary of the method: as §2

WaGa = assay: as above; settings: MCC and control cell lines, CellTiter-Glo viability, 72 h; series mostly up to 46 µM
Summary of the method: as §2

C33A = assay: Primary qHTS to identify gynecologic anti-cancer compounds using libraries of approved drugs and bioactive compounds (AID 1345084); settings: Gynecologic cancer cell panel viability, ATPlite luminescence, 48 h; series mostly up to 57.5 µM; note: nearly all actives have a fitted effect of over 55% in size
Summary of the method: (§3)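 Measured: luminescence after ATPlite addition (15 min, RT). Exposure: 48 h, 37 C, 5% CO2.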

CASKI = assay: as above; settings: Gynecologic cancer cell panel viability, ATPlite luminescence, 48 h; series mostly up to 57.5 µM
Summary of the method: as §3

Es-2 = assay: as above; settings: Gynecologic cancer cell panel viability, ATPlite luminescence, 48 h; series mostly up to 57.5 µM
Summary of the method: as §3

HeLa = assay: as above; settings: Gynecologic cancer cell panel viability, ATPlite luminescence, 48 h; series mostly up to 57.5 µM
Summary of the method: as §3

HACAT [3] = assay: qHTS assay to identify novel small-molecules to repurpose for Merkel cell carcinoma treatment (AID 1296009); settings: MCC and control cell lines, CellTiter-Glo viability, 72 h; at 44.8 µM (top of the series) unless noted; note: nearly all actives have a fitted effect of over 60% in size
Summary of the method: as §2

CAOV3 = assay: Primary qHTS to identify gynecologic anti-cancer compounds using libraries of approved drugs and bioactive compounds (AID 1345084); settings: Gynecologic cancer cell panel viability, ATPlite luminescence, 48 h; series mostly up to 57.5 µM; note: nearly all actives have a fitted effect of over 55% in size
Summary of the method: as §3

W2 = assay: qHTS profiling for inhibitors of Plasmodium falciparum proliferation (AID 504749); note: nearly all actives have a fitted effect of over 60% in size; settings: P. falciparum in erythrocytes, SYBR Green DNA, 72 h; series mostly up to 28.7 µM
Summary of the method: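 Fluorescence of SYBR Green-bound parasite DNA, read at 485/535 nm, served as the growth measure. Infected erythrocytes were cultured with compound 72 h; artemisinin (0.29 uM) and DMSO wells defined the normalization range.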

HEK293 = assay: Cytotoxic Profiling of Annotated Libraries Using Quantitative High-Throughput Screening (AID 1296008); settings: Five cell lines viability, CellTiter-Glo ATP luminescence, 48-72 h; max response: active compounds read low; note: nearly all actives have a fitted effect of over 60% in size; for max response: % is set by controls: 0 for no effect and ±100 for the full control effect
Summary of the method: as §1

NIH3T3 [4] = assay: qHTS assay to identify novel small-molecules to repurpose for Merkel cell carcinoma treatment (AID 1296009); settings: MCC and control cell lines, CellTiter-Glo viability, 72 h; at 44.8 µM (top of the series); note: nearly all actives have a fitted effect of over 60% in size
Summary of the method: as §2
Potency is the fitted concentration of half-maximal effect.

CCCCCCCCCCCCCCC[C@H](O)[C@@H](N)CO
inactive: max response (CRL-7250) -2.05% | max response (HaCat [1]) -24.2% | max response (KB-3-1) -4.68% | max response (NIH3T3 [2]) -9.49% | Potency (MCC-13) | Potency (MCC-26) | Potency (MKL-1) | Potency (MKL-2) | Potency (UISO) | Potency (WaGa) | Potency (C33A) | Potency (CASKI) | Potency (Es-2) | Potency (HeLa)

CCCCOC(=O)CC(CC(=O)OCCCC)(OC(C)=O)C(=O)OCCCC
inactive: max response (CRL-7250) -18.3% | outcome (HaCat [1]) | max response (NIH3T3 [2]) -2.35% | outcome (HACAT [3]) | Potency (MCC-13) | Potency (MCC-26) | Potency (MKL-1) | Potency (MKL-2) | Potency (UISO) | Potency (WaGa) | Potency (C33A) | Potency (CAOV3) | Potency (CASKI) | Potency (Es-2) | Potency (HeLa)

CCN1/C(=C/C=C/c2sc3ccccc3[n+]2CC)Sc2ccccc21
active: Potency (W2) 0.0953 µM | Potency (CRL-7250) 0.13 µM | Potency (HaCat [1]) 2.91 µM | Potency (KB-3-1) 7.31 µM | Potency (NIH3T3 [2]) 1.84 µM | Potency (MCC-13) 3.26 µM | Potency (MCC-26) 5.8 µM | Potency (MKL-1) 0.366 µM | Potency (MKL-2) 0.058 µM | Potency (UISO) 0.366 µM | Potency (WaGa) 0.82 µM | Potency (C33A) 2.51 µM | Potency (Es-2) 2.51 µM | Potency (HeLa) 0.891 µM

CCOc1cc(OCC)c(C(=O)CCC(=O)O)cc1OCC
inactive: Potency (W2) | max response (HEK293) -0.0497% | outcome (HaCat [1]) | max response (KB-3-1) -0.0013% | outcome (NIH3T3 [2]) | outcome (HACAT [3]) | Potency (MCC-13) | Potency (MCC-26) | Potency (MKL-1) | Potency (MKL-2) | outcome (NIH3T3 [4]) | Potency (UISO) | Potency (WaGa) | Potency (C33A) | Potency (CAOV3) | Potency (CASKI) | Potency (Es-2) | Potency (HeLa)

COc1ccc(-c2cc(C(F)F)nn2-c2ccc(S(N)(=O)=O)cc2)cc1F
inactive: Potency (W2) | max response (CRL-7250) 2.74% | max response (HaCat [1]) -0.189% | max response (KB-3-1) 15.2% | max response (NIH3T3 [2]) 1.89% | Potency (MCC-13) | Potency (MCC-26) | Potency (MKL-1) | Potency (MKL-2) | Potency (UISO) | Potency (WaGa) | Potency (C33A) | Potency (CAOV3) | Potency (CASKI) | Potency (Es-2) | Potency (HeLa)

CC(C)(Cc1c[nH]c2ccccc12)NCC(O)COc1ccccc1C#N (stereo unspecified)
inactive: max response (CRL-7250) -4.9% | max response (HaCat [1]) -15.6% | max response (KB-3-1) 19.5% | max response (NIH3T3 [2]) -8.73% | Potency (MCC-13) | Potency (MCC-26) | Potency (MKL-1) | Potency (MKL-2) | Potency (C33A) | Potency (CAOV3) | Potency (CASKI) | Potency (Es-2) | Potency (HeLa)
active: Potency (W2) 3.79 µM

CC(=O)O[C@]1(C(C)=O)CC[C@H]2[C@@H]3C=C(C)C4=CC(=O)CC[C@]4(C)[C@H]3CC[C@@]21C
inactive: max response (CRL-7250) -4.16% | max response (HaCat [1]) -4.96% | max response (KB-3-1) 11.8% | max response (NIH3T3 [2]) 0.169% | Potency (MCC-13) | Potency (MKL-1) | Potency (MKL-2) | Potency (UISO) | Potency (WaGa) | Potency (C33A) | Potency (CAOV3) | Potency (CASKI) | Potency (Es-2) | Potency (HeLa)

O=C(Nc1cccc(C2=NCCN2)c1)Nc1cccc(C2=NCCN2)c1
inactive: outcome (CRL-7250) | max response (HaCat [1]) -0.992% | max response (KB-3-1) -7.99% | max response (NIH3T3 [2]) 1.41% | Potency (MCC-13) | Potency (MKL-1) | Potency (MKL-2) | Potency (UISO) | Potency (WaGa) | Potency (C33A) | Potency (CAOV3) | Potency (CASKI) | Potency (Es-2) | Potency (HeLa)
active: Potency (W2) 1.69 µM

CCC(C(=O)OCCOCCN(CC)CC)c1ccccc1 (stereo unspecified)
active: Potency (W2) 12 µM
inactive: max response (HEK293) -19.3% | outcome (HaCat [1]) | max response (KB-3-1) 16.3% | outcome (NIH3T3 [2]) | outcome (HACAT [3]) | Potency (MCC-13) | Potency (MCC-26) | Potency (MKL-1) | Potency (MKL-2) | outcome (NIH3T3 [4]) | Potency (UISO) | Potency (WaGa) | Potency (C33A) | Potency (CAOV3) | Potency (CASKI) | Potency (Es-2) | Potency (HeLa)

O=C(CCCN1CC=C(n2c(=O)[nH]c3ccccc32)CC1)c1ccc(F)cc1
active: Potency (UISO) 26.6 µM
inactive: max response (CRL-7250) -30.7% | max response (HaCat [1]) -9.03% and -18.9% | max response (KB-3-1) 3.95% and 1.87% | max response (NIH3T3 [2]) -10.6% | Potency (MKL-1) | Potency (MKL-2) | Potency (C33A) | Potency (CASKI) | Potency (Es-2) | Potency (HeLa)

CN(CCCN1c2ccccc2CCc2ccccc21)CC(=O)c1ccc(Cl)cc1
active: Potency (W2) 3.38 µM
inactive: max response (CRL-7250) -9.87% | max response (HaCat [1]) -17.1% | max response (KB-3-1) 3.26% | max response (NIH3T3 [2]) 3.31% | Potency (MCC-13) | Potency (MCC-26) | Potency (MKL-1) | Potency (C33A) | Potency (CAOV3) | Potency (CASKI) | Potency (Es-2) | Potency (HeLa)

CCc1ccc(C(=O)C(C)CN2CCCCC2)cc1 (stereo unspecified)
inactive: max response (HEK293) -19.7% | outcome (HaCat [1]) | max response (KB-3-1) -1.02% | max response (NIH3T3 [2]) -2.26% | outcome (HACAT [3]) | Potency (MCC-13) | Potency (MCC-26) | Potency (UISO) | Potency (C33A) | Potency (CAOV3) | Potency (CASKI) | Potency (Es-2) | Potency (HeLa)
active: Potency (MKL-2) 11.9 µM

C[N+]1(CC2COC(c3ccccc3)(C3CCCCC3)O2)CCCCC1 (stereo unspecified)
inactive: max response (CRL-7250) -1.29% | max response (HaCat [1]) 3.15% | max response (KB-3-1) -6.02% | max response (NIH3T3 [2]) -8.34% | Potency (MCC-13) | Potency (MCC-26) | Potency (C33A) | Potency (CASKI) | Potency (Es-2) | Potency (HeLa)
active: Potency (W2) 5.36 µM | Potency (MKL-1) 10.6 µM | Potency (MKL-2) 5.96 µM | Potency (WaGa) 18.8 µM

Cc1cccc(C)c1NC(=O)CN1CCCC1
inactive: max response (HEK293) 0.0979% | outcome (HaCat [1]) | max response (KB-3-1) 8.28% | max response (NIH3T3 [2]) 1.81% | outcome (HACAT [3]) | Potency (MCC-13) | Potency (MCC-26) | Potency (MKL-1) | Potency (MKL-2) | Potency (UISO) | Potency (WaGa) | Potency (C33A) | Potency (CAOV3) | Potency (CASKI) | Potency (Es-2) | Potency (HeLa)
